Results filed as inconclusive are left out. The source made the active and inactive calls. The call rests on the fitted dose curve; in most records, active means well fitted curve in the direction sought with a large enough effect in the repeat runs; inconclusive means weak or mixed curves; inactive means no such curve, though single readings can be large; an effect the other way counts as inactive or inconclusive.
Legend:
[1] = qHTS RealTime-Glo MT Cell Viability Assay in HEK293 cells - 32 hour (AID 1224868); further: top concentration of the series differs between compounds; nearly all actives have a fitted effect of over 50% in size
Outline: (§1)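 Viability tracked continuously by luminescence as live cells reduce a prosubstrate for NanoLuc; HEK293 cells preincubated 5 h, compound-treated at 37 C, and read at 0, 8, 16, 24, 32 and 40 h.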

[2] = A CellTox Green Cytotoxicity Assay to monitor cytotoxicity in HEK293 cells - 0 hour (AID 1224869); further: nearly all actives have a fitted effect of over 50% in size
Outline: (§2)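 Dead-cell fluorescence measured kinetically: asymmetric cyanine dye, HEK293, 600 cells/well, 5 h settle, 23 nL cpd/DMSO, 37 C, reads 0–40 h every 8 h.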

[3] = qHTS RealTime-Glo MT Cell Viability Assay in HepG2 cells - 40 hour (AID 1224870); further: nearly all actives have a fitted effect of over 50% in size
Outline: (§3)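 HepG2 cells (600/well) mixed with RealTime-Glo MT reagent, settled 5 h at 37 C/5% CO2 before compound addition. Nonlytic NanoLuc luminescence from viable-cell prosubstrate reduction read repeatedly during 40 h treatment at 37 C.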

[4] = A CellTox Green Cytotoxicity Assay to monitor cytotoxicity in HEK293 cells - 40 hour (AID 1224871); further: nearly all actives have a fitted effect of over 45% in size
Outline: as §2

[5] = qHTS RealTime-Glo MT Cell Viability Assay in HEK293 cells - 16 hour (AID 1224872); further: top concentration of the series differs between compounds; nearly all actives have a fitted effect of over 50% in size
Outline: as §1

[6] = qHTS RealTime-Glo MT Cell Viability Assay in HepG2 cells - 8 hour (AID 1224873); further: nearly all actives have a fitted effect of over 55% in size
Outline: as §3

[7] = qHTS RealTime-Glo MT Cell Viability Assay in HEK293 cells - 40 hour (AID 1224874); conditions: RealTime-Glo luminescence; max response: stronger effect = lower value; further: nearly all actives have a fitted effect of over 50% in size
Outline: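 600 HEK293 cells per well, dispensed already mixed with RealTime-Glo MT reagents. Compound dosing came 5 h later. The same wells were read for luminescence at 0, 8, 16, 24, 32 and 40 h of exposure at 37 C.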

[8] = A CellTox Green Cytotoxicity Assay to monitor cytotoxicity in HEK293 cells - 24 hour (AID 1224875); further: series mostly up to about 77 µM; nearly all actives have a fitted effect of over 45% in size
Outline: as §2

[9] = A CellTox Green Cytotoxicity Assay to monitor cytotoxicity in HepG2 cells - 16 hour (AID 1224876); further: nearly all actives have a fitted effect of over 45% in size
Outline: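 First, HepG2 cells (600/well) mixed with reagent were plated; second, after 5 h at 37 C they received compounds via pintool; third, fluorescence was measured at 0 h through 40 h at 8 h intervals.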

[10] = qHTS RealTime-Glo MT Cell Viability Assay in HepG2 cells - 32 hour (AID 1224877); further: nearly all actives have a fitted effect of over 55% in size
Outline: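 Viability was tracked continuously by NanoLuc luminescence from prosubstrate reduced by living HepG2 cells, at successive time points over 40 h of compound exposure. Cells with reagent were preincubated 5 h at 37 °C before compound addition.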
On the % scale 0 is the no-effect control and ±100 the full control effect.

Cc1ccc2c(c1)C(=O)c1ccccc1C2=O
inactive: Potency [1] | Potency [2] | outcome [3] | Potency [4] | Potency [5] | outcome [6] | max response [7] 5.01% | Potency [8] | Potency [9] | outcome [10]

CN(C)C(C)(C)CO
inactive: Potency [1] | Potency [2] | outcome [3] | Potency [4] | Potency [5] | outcome [6] | max response [7] 1.89% | Potency [8] | Potency [9] | outcome [10]

c1ccc2c(CC3=NCCN3)cccc2c1
inactive: Potency [1] | Potency [2] | outcome [3] | Potency [4] | Potency [5] | outcome [6] | max response [7] -13.3% | Potency [8] | Potency [9] | outcome [10]

CC1(C)Cc2cccc(N)c2O1
inactive: Potency [1] | Potency [2] | outcome [3] | Potency [4] | Potency [5] | outcome [6] | max response [7] 1.5% | Potency [8] | Potency [9] | outcome [10]

CCCc1ccc(O)cc1
inactive: Potency [1] | Potency [2] | outcome [3] | Potency [4] | Potency [5] | outcome [6] | max response [7] 6.55% | Potency [8] | Potency [9] | outcome [10]

CC(C)[C@H]1CC[C@H](C)C[C@@H]1O
inactive: Potency [1] | Potency [2] | outcome [3] | Potency [4] | Potency [5] | outcome [6] | max response [7] 2.31% | Potency [8] | Potency [9] | outcome [10]

OC1OCCOC1O (stereo not given)
inactive: Potency [1] | Potency [2] | outcome [3] | Potency [4] | Potency [5] | outcome [6] | max response [7] 9.9% | Potency [8] | Potency [9] | outcome [10]

CCOCCOCC
inactive: Potency [1] | Potency [2] | outcome [3] | Potency [4] | Potency [5] | outcome [6] | max response [7] 2.51% | Potency [8] | Potency [9] | outcome [10]

Cc1c(C(=O)c2c[nH]n(C)c2=O)ccc(S(C)(=O)=O)c1C1=NOCC1
inactive: Potency [1] | Potency [2] | outcome [3] | Potency [4] | Potency [5] | outcome [6] | max response [7] 2.86% | Potency [8] | Potency [9] | outcome [10]

O=C(O)CNC(=O)CNC(=O)CNC(=O)CSC(=O)c1ccccc1
inactive: Potency [1] | Potency [2] | outcome [3] | Potency [4] | Potency [5] | outcome [6] | max response [7] 6.64% | Potency [8] | Potency [9] | outcome [10]

CC1c2ccccc2CN1NC(=O)c1ccc(Cl)c(S(N)(=O)=O)c1 (stereo not given)
inactive: Potency [1] | Potency [2] | outcome [3] | Potency [4] | Potency [5] | outcome [6] | max response [7] -0.0255% | Potency [8] | Potency [9] | outcome [10]

CCCCCCCCCOC(=O)c1ccccc1C(=O)OCCCCCCCCC
inactive: Potency [1] | Potency [2] | outcome [3] | Potency [4] | Potency [5] | outcome [6] | max response [7] 2.9% | Potency [8] | Potency [9] | outcome [10]

O=S(=O)(O)c1ccc2c(N=Nc3ccc(S(=O)(=O)O)c4ccccc34)c(O)c(S(=O)(=O)O)cc2c1
inactive: activity change, negative = cytotoxic [1] 7.73% [at 6.97 µM] | cytotoxicity [2] 3.08% [at 6.97 µM] | activity change, negative = cytotoxic [3] -7.38% [at 6.97 µM] | cytotoxicity increase [4] 7.83% [at 6.97 µM] | activity change, negative = cytotoxicity [5] 5.03% [at 6.97 µM] | viability change, negative = cytotoxic [6] 0.329% [at 6.97 µM] | max response [7] 4.14% | activity change [8] 9.08% [at 6.97 µM, stronger effect = higher value] | cytotoxicity increase [9] -11.6% [at 6.97 µM] | activity change, negative = cytotoxic [10] -3.7% [at 6.97 µM]

CCOC(=O)CC1(C)OCC(C)O1 (stereo not given)
inactive: Potency [1] | Potency [2] | outcome [3] | Potency [4] | Potency [5] | outcome [6] | max response [7] 1.97% | Potency [8] | Potency [9] | outcome [10]

CC/C(C)=N\O[Si](C)(O/N=C(\C)CC)O/N=C(\C)CC
inactive: Potency [1] | Potency [2] | outcome [3] | Potency [4] | Potency [5] | outcome [6] | max response [7] -3.49% | Potency [8] | Potency [9] | outcome [10]

CC(N)CCCC(C)(C)O (stereo not given)
inactive: Potency [1] | Potency [2] | outcome [3] | Potency [4] | Potency [5] | outcome [6] | max response [7] 10% | Potency [8] | Potency [9] | outcome [10]

CCC(C)C(C)=O (stereo not given)
inactive: Potency [1] | Potency [2] | outcome [3] | Potency [4] | Potency [5] | outcome [6] | max response [7] 0.997% | Potency [8] | Potency [9] | outcome [10]

COc1cc2c(cc1OC)CN(C(=O)[C@H](C)N[C@@H](CCc1ccccc1)C(=O)O)[C@H](C(=O)O)C2
inactive: Potency [1] | Potency [2] | outcome [3] | Potency [4] | Potency [5] | outcome [6] | max response [7] 2.78% | Potency [8] | Potency [9] | outcome [10]

— PubChem BioAssay (Tox21)
